Experimental data: PubChem BioAssay (NCI)
Compounds without any hit were thinned out: in the full panel of roughly 83,000, 20% have a hit.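 In brief: 96-well plates, 48 h treatment, single concentration, percent growth endpoint.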 The source made the active and inactive calls. Rule for the calls: active = growth percent below 10; inactive = the rest.

The molecules below were run on SR leukemia (assay: NCI-60 one-dose screen, 48 h (100 = growth as untreated, 0 = no growth, -100 = all killed)). Settings: 10 µM unless noted.
`CCN1C(=O)N(CC)C2C1NN=c1s/c(=C3\C(=O)Nc4ccccc43)c(=O)n12` (stereo not given) was tested, and the growth was 18.4% (inactive).
`CC(C)(O)C1CCCN1C(=O)c1ccccc1I` (stereo not given) was tested, and the growth was 106% (inactive).
`O=C1NC(=S)NC(=O)C1=Cc1cccc(C=C2C(=O)NC(=S)NC2=O)c1` was tested, and the growth was 96.9% (inactive).
In the case of `CCOC(=O)c1c(SC)nn(-c2cc(=O)[nH]c3ccc(Br)cc23)c1N`, the growth is reported as 91% (inactive).
With `CC(=O)c1c[nH]c2ccc(-c3ccnc(Nc4ccc(NC(=O)C5CCCC5)c(CN5CCOCC5)c4)n3)cc12` the growth was 3.58% (active).
`COc1ccc(/C=C(/c2ccccc2)[N+](=O)[O-])cc1` was tested, and the growth was -19.1% (active).
With `COc1cc(NCC(O)CN(CC(C)C)C2CCCC2)c2ncccc2c1` (stereo not given) the growth was 80.1% (inactive).
`COc1ccc(Nn2c(SCC(=O)Nc3nc(-c4ccc(Cl)cc4)cs3)nc(C)c2C)cc1` was tested, and the growth was 40.3% (inactive).
With `Clc1ccc(N2N=C(c3cccc(Nc4ccncc4)c3)CC2c2ccc3c(c2)OCO3)cc1` (stereo not given) the growth was 6.11% (active).
In the case of `O=C(N/N=C/c1ccncc1)c1ccccc1Nc1cccc(C(F)(F)F)c1`, the growth is reported as 4.74% (active).
With `COc1ccc(Cc2nc3cc(OC)c(OC)cc3c(=O)[nH]2)cc1` the growth was 36.1% (inactive).
In the case of `COc1ccc(-c2c[nH]c(C(=O)O)c2-c2cc(OC)c3c(c2OC)OCO3)cc1`, the growth is reported as 106% (inactive).
For `Clc1nc(Cl)c2ncn(CC3(Cn4cnc5c(Cl)nc(Cl)nc54)COC3)c2n1`, the growth was -76.1% (active).
In the case of `COc1cc(/C=C/C(=O)c2c(C)oc3nc[nH]c(=O)c23)ccc1O`, the growth is reported as 126% (inactive).

These molecules were tested on RPMI-8226 leukemia in the same assay as above. Settings: 10 µM unless noted.
For `O=C1Nc2ccccc2/C1=C\c1cccc(/C=C2/C(=O)Nc3ccccc32)n1`, the growth was -48.7% (active).
In the case of `COc1ccc(/C=N/NC(=O)c2cccc3cc[nH]c23)cc1O`, the growth is reported as -19.4% (active).
`CCN1C(=O)N(CC)C2C1NN=c1s/c(=C3\C(=O)Nc4ccccc43)c(=O)n12` (stereo not given) was tested, and the growth was 36.9% (inactive).
For `CC(C)(O)C1CCCN1C(=O)c1ccccc1I` (stereo not given), the growth was 92.6% (inactive).
With `O=C1NC(=S)NC(=O)C1=Cc1cccc(C=C2C(=O)NC(=S)NC2=O)c1` the growth was 101% (inactive).
For `Cn1c2c(Cl)c(Cl)ccc2c2cc(N)[nH]c(=O)c21`, the growth was 94.9% (inactive).
With `COc1ccc(-c2cnnc3c(-c4cccc(C(F)(F)F)c4)cnn23)cc1` the growth was 45.8% (inactive).
For `O=C1Nc2c(ccc(Cl)c2Cl)/C1=C/c1ccc([N+](=O)[O-])cc1`, the growth was 90.1% (inactive).
In the case of `NS(=O)(=O)c1cccc(NC(=O)C(=O)C2C(=O)Nc3ccccc32)c1` (stereo not given), the growth is reported as 47.7% (inactive).
In the case of `CCOC(=O)c1c(SC)nn(-c2cc(=O)[nH]c3ccc(Br)cc23)c1N`, the growth is reported as 101% (inactive).
`CC(=O)c1c[nH]c2ccc(-c3ccnc(Nc4ccc(NC(=O)C5CCCC5)c(CN5CCOCC5)c4)n3)cc12` was tested, and the growth was -42.2% (active).
For `COc1ccc(/C=C(/c2ccccc2)[N+](=O)[O-])cc1`, the growth was -28% (active).
For `O=C1Nc2c(ccc(Cl)c2Cl)/C1=C/c1ccccn1`, the growth was 107% (inactive).
For `CCN(CCNc1cc(OC)cc2cccnc12)CCc1ccccc1`, the growth was 81.6% (inactive).
With `COc1cc2nc(-c3ccc(C#N)cc3)[nH]c(=O)c2cc1OC` the growth was 135% (inactive).
With `CCCOc1nc(SCCC)nc2c1cnn2-c1ccccc1` the growth was 152% (inactive).
With `O=S(=O)(c1ccccc1)N1CCCc2ccccc21` the growth was 93.1% (inactive).
For `COc1cc(NCC(O)CN(CC(C)C)C2CCCC2)c2ncccc2c1` (stereo not given), the growth was 94.6% (inactive).
With `COc1ccc(Nn2c(SCC(=O)Nc3nc(-c4ccc(Cl)cc4)cs3)nc(C)c2C)cc1` the growth was 35.7% (inactive).
For `COc1cccc2c1C(=O)c1c(O)c3c(c(O)c1C2=O)C[C@@](O)(C(=O)CO)C[C@@H]3O[C@H]1C[C@H](N)[C@@H](O)[C@H](C)O1`, the growth was 6.05% (active).
For `Clc1ccc(N2N=C(c3cccc(Nc4ccncc4)c3)CC2c2ccc3c(c2)OCO3)cc1` (stereo not given), the growth was 44.1% (inactive).
With `O=C(N/N=C/c1ccncc1)c1ccccc1Nc1cccc(C(F)(F)F)c1` the growth was 52.3% (inactive).
With `COc1ccc(Cc2nc3cc(OC)c(OC)cc3c(=O)[nH]2)cc1` the growth was 52.6% (inactive).
`COc1ccc(-c2c[nH]c(C(=O)O)c2-c2cc(OC)c3c(c2OC)OCO3)cc1` was tested, and the growth was 140% (inactive).
In the case of `Clc1ccc(N2N=C(c3cccc(Nc4ccncc4)c3)CC2c2ccccc2)cc1` (stereo not given), the growth is reported as 92.7% (inactive).
`COc1cc2nnn3c4ncccc4c(N=O)c3c2cc1OC` was tested, and the growth was -11.8% (active).
